Among all 340,000 compounds or so, about 5,100 (1.5%) were called active. The list comes from a sample in which actives are over-represented; it also holds similar structures and randomly drawn compounds. Values without a mark were called inactive.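 The calls were made as follows: active = mean Tm shift, scaled 0 neutral to 100 positive control, at about 1.3% or above, every replicate too (limit read from the data); inconclusive = no clear call, values can overlap the other calls; inactive = the rest.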
Molecular target: Fibroblast growth factor 22 (Homo sapiens) (UniProt Q9HCT0)
Assay: binders of human FGF22 protein, primary screen, FGF22 synaptogenesis inhibitor project, biophysical, thermal shift, single point (AID 651658)
Details: recombinant FGF22 thermal shift, SYPRO orange fluorescence; at 9.99 µM; stronger effect = higher value; percent of sucrose octasulfate shift, DMSO zero

Fibroblast growth factor 22 (Homo sapiens), sequence (Q9HCT0 whole entry, looked up): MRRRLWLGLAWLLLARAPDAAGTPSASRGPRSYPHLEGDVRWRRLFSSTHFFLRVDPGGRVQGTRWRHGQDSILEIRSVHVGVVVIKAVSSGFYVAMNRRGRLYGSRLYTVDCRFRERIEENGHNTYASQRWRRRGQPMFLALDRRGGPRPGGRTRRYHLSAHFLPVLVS

Row | SMILES | activity (Tm shift, normalised)
1 | COc1ccccc1C(=O)Nn1c(-c2cccs2)nc2ccccc2c1=O | 43.8% (active)
2 | COc1ccccc1-c1cnc2c(c1)C(=O)N([C@@H](C)CO)C[C@H](C)[C@H](CN(C)CC1CCOCC1)O2 | 0.358%
3 | Cc1ccc(C)n1NC(=O)c1ccc([N+](=O)[O-])cc1 | 0.235%
4 | CN1CCCc2nc(-c3ccccc3)ccc21 | 42.2%
5 | CCS(=O)(=O)N1Cc2cc(C(=O)N(C)C)nc(-c3cccc(-c4ccc(C#N)cc4)c3)c2[C@H]1CCO | -0.41%
6 | CCCCNC(=O)N1CCN(S(C)(=O)=O)CC1 | 43% (active)
7 | Cc1cccc(C)c1NC(=S)N1CCCCCC1 | -0.275%
8 | C[C@@H]1CN([C@@H](C)CO)S(=O)(=O)c2ccc(C#C[C@@H](C)O)cc2O[C@@H]1CN(C)C(=O)CN(C)C | -0.212%
9 | CC(C)CC#Cc1cnc2c(c1)C(=O)N([C@H](C)CO)C[C@H](C)[C@@H](CN(C)Cc1ccccc1)O2 | 0.063%
10 | CCn1c(SCC(=O)Nc2nccs2)nnc1-c1ccco1 | 43.5% (active)
11 | C[C@@H]1CN([C@H](C)CO)S(=O)(=O)c2ccc(C3=CCCC3)cc2O[C@@H]1CN(C)C(=O)C1CCC1 | 0.141%
12 | CCC(C)(C)NC(=O)C(c1cccc(OC)c1OC)N(CC(C)C)C(=O)CCC(=O)Nc1cc(C)on1 (stereo not drawn) | 43% (active)
13 | CCOc1ccc(/C=C(/NC(=O)c2ccccc2)C(=O)NCCC(=O)O)cc1 | 43.7% (active)
14 | Cc1ccc(S(=O)(=O)N(C)C[C@@H]2Oc3cc(C4=CCCC4)ccc3S(=O)(=O)N([C@@H](C)CO)C[C@@H]2C)cc1 | 1.23% (active)
15 | CCCCCOc1ccc(/C=C/C(=O)NCCc2nc3ccccc3[nH]2)cc1OC | 0.206%
16 | CC(=O)N(C)C[C@@H]1Oc2ncc(C#Cc3ccccn3)cc2C(=O)N([C@@H](C)CO)C[C@@H]1C | 0.165%
17 | Cn1cccc1/C=C1\SC(=O)N(CC(=O)Nc2ccc(F)cc2)C1=O | 43% (active)
18 | C[C@H]1CCCCO[C@H](CN(C)CC2CC2)[C@@H](C)CN([C@@H](C)CO)C(=O)c2cc(NC(=O)CCC(F)(F)F)ccc2O1 | 0.058%
19 | COCc1[nH]nc2c1C(c1ccccc1)N(c1ccccc1)C2=O (stereo not drawn) | -0.061%
20 | N#C/C(=C/c1ccc(N2CCCCC2)o1)C(=O)NCCc1c[nH]c2ccccc12 | -0.174%
21 | CO[C@@H]1CN(C)C(=O)c2cc(NC(C)=O)ccc2OC[C@H](C)N(C(=O)CC2CC2)C[C@@H]1C | 0.119%
22 | O=C(C1CCCCC1)N1CC2(C1)[C@H](c1ccccc1)[C@@H](CO)N2CCC(F)(F)F | -0.014%
23 | C[C@H]1CN([C@@H](C)CO)S(=O)(=O)c2ccc(C#Cc3ccncc3)cc2O[C@@H]1CN(C)C(=O)Nc1ccc2c(c1)OCO2 | 0.074%

Row | SMILES | activity (Tm shift, normalised)
24 | Cc1nnc(SC(C(=O)c2ccccc2)c2ccccc2)[nH]c1=O (stereo not drawn) | 0.339%
25 | CC(NCC(=O)Nc1cc(Cl)cc(Cl)c1)c1ccccc1 (stereo not drawn) | -0.134%
26 | C[C@@H]1CN([C@H](C)CO)C(=O)c2cc(-c3cccc(C(=O)N(C)C)c3)cnc2O[C@H]1CN(C)S(=O)(=O)c1ccc(F)cc1 | -0.014%
27 | CCOc1ncccc1C(=O)OCC(=O)Nc1cccc(S(=O)(=O)N2CCCCCC2)c1 | 0.065%
28 | C[C@H](CO)N1C[C@H](C)[C@@H](CN(C)C(=O)C2CCOCC2)Oc2cc(-c3ccc(C(=O)N(C)C)cc3)ccc2S1(=O)=O | -0.068%
29 | CS(=O)(=O)N1CCN(C(=O)CSc2ccccc2)CC1 | -0.196%
30 | O=C(Cc1ccncc1)NCC[C@H]1CC[C@H](NC(=O)Nc2cccc(F)c2)[C@H](CO)O1 | -0.333%
31 | COCC(=O)Nc1ccc2c(c1)[C@H]1C[C@@H](CC(=O)NCc3ccccc3F)O[C@H](CO)[C@H]1O2 | -0.327%
32 | C[C@@H]1CCCCO[C@@H](CN(C)C(=O)NC2CCCCC2)[C@H](C)CN([C@H](C)CO)C(=O)c2cc(NS(=O)(=O)c3ccc(Cl)cc3)ccc2O1 | 0.906%
33 | C[C@H](CO)N1C[C@H](C)[C@@H](CN(C)Cc2cccnc2)Oc2cc(C#CC3CC3)ccc2S1(=O)=O | -0.495%
34 | O=C(N[C@@H]1CC[C@@H](CC(=O)N2CCc3ccccc3C2)O[C@@H]1CO)C1CCOCC1 | -0.035%
35 | CCCC(=O)Nc1ccc2c(c1)OC[C@H](C)N(CCC(F)(F)F)C[C@@H](C)[C@H](OC)CN(C)C2=O | -0.05%
36 | Cc1cc(C)n(-c2ccc3nncn3n2)n1 | 43.4% (active)
37 | COc1cc(C(=S)NCc2ccccc2)cc(Br)c1O | 44.4% (active)
38 | Cc1ccc(-c2ccc3c(c2)O[C@H](CN(C)C(=O)Nc2ccc(C(F)(F)F)cc2)[C@@H](C)CN([C@H](C)CO)S3(=O)=O)cc1 | 0.037%
39 | O=C(C[C@@H]1CC[C@@H]2[C@H](COC[C@H](O)CN2S(=O)(=O)c2ccc(Oc3ccccc3)cc2)O1)NCCN1CCCCC1 | 0.107%
40 | COc1ccccc1C1CCN(c2ccc([N+](=O)[O-])cn2)CC1 | 0.136%
41 | CC1CCCN(CC(O)COc2ccc3c(c2)OCO3)C1 (stereo not drawn) | 0.154%
42 | C/C=C/c1cccc(-c2nc(C(=O)NCCN3CCCCC3)cc3c2[C@@H](CCO)N([S@](=O)C(C)(C)C)C3)c1 | 0.178%
43 | Cc1ccc(S(=O)(=O)Nc2nc(C)cc(N/N=C/c3ccc(O)cc3)n2)cc1 | 43.2% (active)
44 | COc1ccc2c3c([nH]c2c1)[C@@H](CO)N(C(=O)C1CC1)CC31CCN(Cc2nccs2)CC1 | 0.119%
45 | CO[C@H]1CN(C)C(=O)c2cc(NC(=O)Nc3ccccc3F)ccc2OC[C@H](C)N(C)C[C@H]1C | -0.052%
46 | CCc1ccccc1NC(=O)CN1CCN(C(=O)c2cc(C3CC3)nn2-c2ccccc2)CC1 | 44.1% (active)

Row | SMILES | activity (Tm shift, normalised)
47 | CC(C)N1C(=O)[C@@]2(Cc3ccccc31)c1ccccc1C(=O)N(C1CCCCC1)[C@H]2c1ccc(CO)cc1 | -0.066%
48 | Nc1nonc1-n1nnc(C(=O)N/N=C/c2c[nH]c3ccccc23)c1-c1ccccc1 | 0.702%
49 | CCC(=O)N1[C@H](C(=O)OC)[C@@H](CO)[C@@H]2Cn3c(ccc(-c4cccc(F)c4)c3=O)[C@@H]21 | 0.191%
50 | COc1ccc(S(=O)(=O)N(C)C[C@@H]2OCCCC[C@@H](C)Oc3ccc(NC(=O)c4ccccc4)cc3C(=O)N([C@@H](C)CO)C[C@H]2C)cc1 | 0.83%
51 | COc1ccc(-c2ccc([C@@H]3[C@@H](CO)N4C(=O)CN(Cc5ccccc5)C[C@@H]34)cc2)cc1 | -0.039%
52 | C[C@@H]1CN([C@H](C)CO)S(=O)(=O)c2ccc(-c3ccncc3)cc2O[C@H]1CN(C)S(=O)(=O)c1ccccc1F | -0.04%
53 | O=C(c1cccnc1)N1CC2(C1)[C@@H](c1ccccc1)[C@H](CO)N2C(=O)C1CCC1 | -0.239%
54 | C[C@H]1CCCCO[C@@H](CN(C)Cc2ccccc2)[C@@H](C)CN([C@@H](C)CO)C(=O)c2cc(NC(=O)Cc3ccccc3)ccc2O1 | -0.273%
55 | COc1cccc(S(=O)(=O)N(C)C[C@@H]2Oc3cc(C4=CCCCC4)ccc3S(=O)(=O)N([C@H](C)CO)C[C@H]2C)c1 | 0.057%
56 | Cc1ccc(NS(=O)(=O)c2ccc(C(C)C)cc2)cc1S(=O)(=O)N1CCOCC1 | -0.175%
57 | O=C(C[C@H]1C[C@H]2c3cc(NC(=O)CC4CC4)ccc3O[C@H]2[C@H](CO)O1)NCc1ccccn1 | 0.96%
58 | O=C(CN1C(=O)S/C(=C\c2ccccc2F)C1=O)NCCCn1ccnc1 | -0.15%
59 | Cc1ccc(NC(=O)C(c2ccccc2)N2CCN(C(=O)c3ccco3)CC2)cc1 (stereo not drawn) | -0.162%
60 | COc1cc(/C=C(\C#N)c2nc3ccccc3[nH]2)ccc1O | 2.24% (active)
61 | CO[C@@H]1CN(C)C(=O)c2cc(NS(C)(=O)=O)ccc2OC[C@@H](C)N(C(=O)C2CCC2)C[C@@H]1C | -0.13%
62 | OCCC1CN(Cc2ccccc2-c2ccco2)CCN1Cc1ccsc1 (stereo not drawn) | 0.318%
63 | COc1ccc2c3c([nH]c2c1)[C@@H](CO)NCC31CN(S(=O)(=O)c2cccs2)C1 | 0.072%
64 | CCOc1ccc(/C=C(/C#N)c2nnc(N3CCOCC3)n2-c2ccccc2)cc1OC | -0.121%
65 | C/C(COc1ccccc1)=N\NC(=O)c1nnn(-c2nonc2N)c1-c1ccc(C)cc1 | 43.2% (active)
66 | CC(C)NC(=O)N[C@@H]1CC[C@@H](CCNS(=O)(=O)Cc2ccccc2)O[C@@H]1CO | -0.299%
67 | Cc1ccc(S(=O)(=O)c2nc(-c3cccs3)oc2NCc2cccnc2)cc1 | 0.137%
68 | CO[C@H]1CN(C)C(=O)c2ccc(NC(=O)c3ccno3)cc2OC[C@@H](C)N(S(C)(=O)=O)C[C@H]1C | 0.142%
